Among all 5,500 compounds or so, about 2,000 (36%) were called active. Inconclusive results (about 18%) are left out. Cut-off read from the data, not from the text of the source: active = normalized growth mostly below about 0.91 (no sharp cut-off); inconclusive = no clear call, values can overlap the other calls; inactive = mostly above about 0.92. This is one part of the list.
Test: chemical genetic growth profiling, strain panel (AID 1159580);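 note: tested at 20 µM; growth read once vehicle control cultures reached saturation at 30 °C; 1 = growth at the plate median or of vehicle wells; lower values mean less growth of the strain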
Conditions: growth OD

Measured: normalized growth

CCc1cc(C(N)=S)ccn1
inactive: S. cerevisiae deletion strains, locus YJR066W, strain TOR1, stronger effect = lower value 1 | S. cerevisiae deletion strains, locus YKL009W, strain mrt4, stronger effect = lower value 0.966 | S. cerevisiae deletion strains, locus YKL068W, stronger effect = lower value 0.975 | S. cerevisiae deletion strains, locus YKL085W, strain MDH1 (second series), stronger effect = lower value 0.964 | S. cerevisiae deletion strains, locus YKL085W, strain MDH1, stronger effect = lower value 0.964 | S. cerevisiae deletion strains, locus YKL160W, strain elf1, stronger effect = lower value 1.05 | S. cerevisiae deletion strains, locus YKL190W, strain CNB1, stronger effect = lower value 0.991 | S. cerevisiae deletion strains, locus YKR001C, strain vps1, stronger effect = lower value 0.955 | S. cerevisiae deletion strains, locus YKR026C, strain gcn3, stronger effect = lower value 1 | S. cerevisiae deletion strains, locus YKR091W, strain srl3, stronger effect = lower value 1.01 | S. cerevisiae deletion strains, locus YLL001W, strain dnm1, stronger effect = lower value 1.04 | S. cerevisiae deletion strains, locus YLL026W, stronger effect = lower value 1 | S. cerevisiae deletion strains, locus YLL041C, strain sdh2, stronger effect = lower value 1 | S. cerevisiae deletion strains, locus YLR027C, strain aat2, stronger effect = lower value 0.987 | S. cerevisiae deletion strains, locus YLR039C, strain RIC1, stronger effect = lower value 0.939 | S. cerevisiae deletion strains, locus YLR058C, strain SHM2, stronger effect = lower value 0.978 | S. cerevisiae deletion strains, locus YLR102C, strain apc9, stronger effect = lower value 0.994 | S. cerevisiae deletion strains, locus YLR113W, strain HOG1, stronger effect = lower value 1.04 | S. cerevisiae deletion strains, locus YLR221C, strain rsa3, stronger effect = lower value 1.02 | S. cerevisiae deletion strains, locus YLR258W, strain gsy2, stronger effect = lower value 1 | S. cerevisiae deletion strains, locus YLR262C, strain YPT6 (second series), stronger effect = lower value 1.04 | S. cerevisiae deletion strains, locus YLR262C, strain YPT6, stronger effect = lower value 0.937 | S. cerevisiae deletion strains, locus YLR268W, strain sec22, stronger effect = lower value 0.977 | S. cerevisiae deletion strains, locus YLR320W, strain mms22, stronger effect = lower value 1.04 | S. cerevisiae deletion strains, locus YLR330W, strain CHS5, stronger effect = lower value 0.984 | S. cerevisiae deletion strains, locus YLR342W, strain FKS1 (second series), stronger effect = lower value 1.03 | S. cerevisiae deletion strains, locus YLR342W, strain FKS1, stronger effect = lower value 1.01 | S. cerevisiae deletion strains, locus YLR357W, strain rsc2, stronger effect = lower value 0.99 | S. cerevisiae deletion strains, locus YLR370C, strain arc18, stronger effect = lower value 1 | S. cerevisiae deletion strains, locus YLR371W, strain rom2, stronger effect = lower value 0.991 | S. cerevisiae deletion strains, locus YLR384C, strain iki3, stronger effect = lower value 1 | S. cerevisiae deletion strains, locus YLR418C, strain cdc73, stronger effect = lower value 0.999 | S. cerevisiae deletion strains, locus YML016C, strain PPZ1, stronger effect = lower value 0.99 | S. cerevisiae deletion strains, locus YML032C, strain rad52, stronger effect = lower value 0.973 | S. cerevisiae deletion strains, locus YML120C, strain ndi1, stronger effect = lower value 1.02 | S. cerevisiae deletion strains, locus YML124C, strain tub3, stronger effect = lower value 0.987 | S. cerevisiae deletion strains, locus YMR058W, strain fet3, stronger effect = lower value 1.01 | S. cerevisiae deletion strains, locus YMR078C, strain ctf18, stronger effect = lower value 0.978 | S. cerevisiae deletion strains, locus YMR125W, strain sto1, stronger effect = lower value 1 | S. cerevisiae deletion strains, locus YMR129W, stronger effect = lower value 0.996 | S. cerevisiae deletion strains, locus YMR205C, strain PFK2, stronger effect = lower value 1.07 | S. cerevisiae deletion strains, locus YMR223W, strain ubp8, stronger effect = lower value 1.03 | S. cerevisiae deletion strains, locus YMR231W, strain pep5, stronger effect = lower value 1 | S. cerevisiae deletion strains, locus YMR263W, strain SAP30, stronger effect = lower value 0.982 | S. cerevisiae deletion strains, locus YMR307W, strain GAS1, stronger effect = lower value 1.06 | S. cerevisiae deletion strains, locus YNL067W, strain RPL9B, stronger effect = lower value 0.954 | S. cerevisiae deletion strains, locus YNL071W, strain lat1, stronger effect = lower value 1.01 | S. cerevisiae deletion strains, locus YNL128W, strain TEP1, stronger effect = lower value 0.985 | S. cerevisiae deletion strains, locus YNL183C, strain NPR1, stronger effect = lower value 0.999 | S. cerevisiae deletion strains, locus YNL209W, strain ssb2, stronger effect = lower value 1.01 | S. cerevisiae deletion strains, locus YNL233W, strain BNI4, stronger effect = lower value 0.963 | S. cerevisiae deletion strains, locus YNL248C, strain rpa49, stronger effect = lower value 1 | S. cerevisiae deletion strains, locus YNL250W, strain rad50, stronger effect = lower value 0.964 | S. cerevisiae deletion strains, locus YNL271C, strain bni1, stronger effect = lower value 0.971 | S. cerevisiae deletion strains, locus YNL298W, strain CLA4, stronger effect = lower value 0.978 | S. cerevisiae deletion strains, locus YNL307C, strain MCK1, stronger effect = lower value 0.985 | S. cerevisiae deletion strains, locus YNL322C, strain KRE1 (second series), stronger effect = lower value 1.03 | S. cerevisiae deletion strains, locus YNR049C, strain mso1, stronger effect = lower value 1 | S. cerevisiae deletion strains, locus YNR052C, strain pop2, stronger effect = lower value 0.993 | S. cerevisiae deletion strains, locus YOL006C, strain TOP1, stronger effect = lower value 0.995 | S. cerevisiae deletion strains, locus YOL012C, strain htz1 1.05 | S. cerevisiae deletion strains, locus YOL147C, strain pex11, stronger effect = lower value 0.988 | S. cerevisiae deletion strains, locus YOR001W, strain rrp6, stronger effect = lower value 0.965 | S. cerevisiae deletion strains, locus YOR061W, strain CKA2, stronger effect = lower value 0.96 | S. cerevisiae deletion strains, locus YOR069W, strain VPS5, stronger effect = lower value 0.998 | S. cerevisiae deletion strains, locus YOR070C, strain gyp1, stronger effect = lower value 1.01 | S. cerevisiae deletion strains, locus YOR080W, strain dia2, stronger effect = lower value 0.998 | S. cerevisiae deletion strains, locus YOR083W, strain WHI5, stronger effect = lower value 1.05 | S. cerevisiae deletion strains, locus YOR106W, strain vam3, stronger effect = lower value 1.06 | S. cerevisiae deletion strains, locus YOR136W, strain idh2, stronger effect = lower value 0.984 | S. cerevisiae deletion strains, locus YOR144C, strain elg1, stronger effect = lower value 0.985 | S. cerevisiae deletion strains, locus YOR184W, strain ser1, stronger effect = lower value 1.01 | S. cerevisiae deletion strains, locus YOR231W, strain MKK1, stronger effect = lower value 1.07 | S. cerevisiae deletion strains, locus YOR265W, strain rbl2, stronger effect = lower value 1.03 | S. cerevisiae deletion strains, locus YOR270C, strain vph1, stronger effect = lower value 1.03 | S. cerevisiae deletion strains, locus YOR290C, strain snf2, stronger effect = lower value 1.01 | S. cerevisiae deletion strains, locus YOR316C, strain cot1, stronger effect = lower value 0.981 | S. cerevisiae deletion strains, locus YPL051W, strain arl3, stronger effect = lower value 0.998 | S. cerevisiae deletion strains, locus YPL078C, strain atp4, stronger effect = lower value 1.01 | S. cerevisiae deletion strains, locus YPL106C, strain sse1, stronger effect = lower value 1.02 | S. cerevisiae deletion strains, locus YPL240C, strain hsp82, stronger effect = lower value 0.982 | S. cerevisiae deletion strains, locus YPL256C, strain CLN2, stronger effect = lower value 1.15 | S. cerevisiae deletion strains, locus YPR119W, strain clb2, stronger effect = lower value 0.986 | S. cerevisiae deletion strains, locus YPR141C, strain kar3, stronger effect = lower value 0.974 | S. cerevisiae deletion strains, locus YPR163C, strain tif3, stronger effect = lower value 0.986 | S. cerevisiae deletion strains, locus YPR167C, strain met16, stronger effect = lower value 0.989 | S. cerevisiae deletion strains, strain wtn01, stronger effect = lower value 0.995 | S. cerevisiae strains, strain wild type, stronger effect = lower value 0.986

— PubChem BioAssay AID1159580 (chemical genetic matrix, 2015)
